Several values for one entry are separate records, joined by “and”; a condition that tells them apart may be missing. Identical values can stand only once. Activity calls are given as the source filed them. Unless noted, how the calls were made is not given here.
Assays:
[1] = HepG2 liver cancer cell viability effects, profiling panel, resazurin fluorescence, 24 h, PK04 Diversity Set (AID 1172); conditions: higher = more signal; further: test concentration not given here
[2] = basal S. cerevisiae growth modulation, no modifier, primary screen, OD600, strain BY4716, 24 h, basal condition (AID 1173); conditions: OD600, 24 h, higher = more signal, called active from +8 up or from −8 down
[3] = MM1S myeloma cell viability, profiling panel, resazurin fluorescence, basal, 24 h, PK04 Diversity Set (AID 1174); conditions: higher = more signal, called active from +8 up or from −8 down;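 further: MM1S multiple myeloma cell line; test concentration not given here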
[4] = biological target: Dihydroorotate dehydrogenase (quinone), mitochondrial (Plasmodium falciparum (isolate 3D7)) (UniProt Q08210); experiment: PfDHODH enzyme inhibitors, primary screen, biochemical, C-terminal His tag, absorbance 600 nm (AID 1175); conditions: DCIP absorbance 600 nm, higher = more signal, called active from +8 up or from −8 down;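 further: recombinant parasite enzyme with a five histidine tag at its C terminus; test concentration not given here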
Dihydroorotate dehydrogenase (quinone), mitochondrial (Plasmodium falciparum (isolate 3D7)), sequence (Q08210 whole entry, looked up): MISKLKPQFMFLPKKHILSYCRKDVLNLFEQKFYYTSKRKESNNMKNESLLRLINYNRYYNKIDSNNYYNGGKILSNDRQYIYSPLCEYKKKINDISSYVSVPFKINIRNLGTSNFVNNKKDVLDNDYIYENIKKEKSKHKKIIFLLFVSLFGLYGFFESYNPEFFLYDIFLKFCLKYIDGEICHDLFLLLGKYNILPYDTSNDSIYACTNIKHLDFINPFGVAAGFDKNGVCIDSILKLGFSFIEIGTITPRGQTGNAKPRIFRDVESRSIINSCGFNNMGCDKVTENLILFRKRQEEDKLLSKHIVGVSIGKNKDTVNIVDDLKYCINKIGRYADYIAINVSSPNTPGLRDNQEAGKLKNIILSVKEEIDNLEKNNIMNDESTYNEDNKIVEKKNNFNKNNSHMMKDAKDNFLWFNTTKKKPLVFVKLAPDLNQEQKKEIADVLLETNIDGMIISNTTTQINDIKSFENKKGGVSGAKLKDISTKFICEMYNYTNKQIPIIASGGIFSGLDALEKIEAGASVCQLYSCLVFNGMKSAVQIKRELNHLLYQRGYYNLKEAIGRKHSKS

[5] = P. aeruginosa biofilm formation inhibitors, primary screen, strain PAO1, LB-PBS medium, absorbance 600 nm (AID 1176); further: test concentration not given here; conditions: P. aeruginosa PAO1 growth/biofilm, A600, 12 h; higher = more signal
[6] = S. cerevisiae RM11-1a growth modifiers, primary screen, strain RM11-1a, OD600, basal, 24 h (AID 1177); conditions: OD600, 24 h, higher = more signal, called active from +8 up or from −8 down;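 further: cultures grown under basal conditions with no added stressor; test concentration not given here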
[7] = E. coli acrAB mutant growth effects, primary screen, E. coli filamentation inducers, strain DRC39, OD650, 24 h (AID 1178); conditions: higher = more signal, called active from +8 up or from −8 down;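 further: growth measured as culture turbidity by optical density at 650 nm; test concentration not given here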
[8] = E. coli acrAB mutant growth effects, primary screen, E. coli filamentation inducers, strain DRC39, OD650, 48 h (AID 1179);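 further: screen aims at cell division blockers that make cells filament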; conditions: E. coli DRC39 delta-acrAB growth, higher = more signal, called active from +8 up or from −8 down
[9] = RPMI8226 myeloma cell viability, profiling panel, resazurin fluorescence, basal, 24 h, PK04 Diversity Set (AID 1180); conditions: higher = more signal;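 further: RPMI8826 multiple myeloma cell line at 5000 cells per well; test concentration not given here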
[10] = biological target: E3 ubiquitin-protein ligase XIAP (Homo sapiens) (UniProt P98170); experiment: XIAP binders, primary screen, biophysical, small-molecule microarray, fluorescence 635 nm (AID 1181); conditions: small-molecule microarray binding, higher = more signal;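 further: score merges 667 nm emission and signal to noise over triplicate slides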
E3 ubiquitin-protein ligase XIAP (Homo sapiens), sequence (P98170 whole entry, looked up): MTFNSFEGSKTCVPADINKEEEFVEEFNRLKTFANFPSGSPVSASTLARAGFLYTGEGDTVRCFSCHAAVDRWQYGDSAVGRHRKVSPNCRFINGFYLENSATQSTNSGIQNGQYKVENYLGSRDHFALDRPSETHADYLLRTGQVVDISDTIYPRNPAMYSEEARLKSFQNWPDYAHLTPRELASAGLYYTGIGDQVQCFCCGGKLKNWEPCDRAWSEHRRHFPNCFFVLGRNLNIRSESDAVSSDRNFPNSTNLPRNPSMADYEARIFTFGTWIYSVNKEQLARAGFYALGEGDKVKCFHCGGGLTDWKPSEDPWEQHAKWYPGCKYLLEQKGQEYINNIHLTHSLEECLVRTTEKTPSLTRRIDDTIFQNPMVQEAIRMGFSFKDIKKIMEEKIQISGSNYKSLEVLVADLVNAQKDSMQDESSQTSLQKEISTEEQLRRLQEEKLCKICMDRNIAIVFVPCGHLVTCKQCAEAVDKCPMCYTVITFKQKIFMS

Compound	z-score [1]	z-score [2]	z-score [3]	composite z-score [4]	z-score [5]	z-score [6]	z-score [7]	z-score [8]	z-score [9]	composite z-score [10]
C=CCN(CCCC)C(=O)C1N(c2ccc(CCO)cc2)C(=O)C2C(C(=O)O)C3C=CC21O3 (stereo not given)	0.533 and -0.912	-0.539 (inactive) and -0.275 (inactive)	-0.217 (inactive) and -0.801 (inactive)	-0.51 (inactive) and -1.02 (inactive)	0.633 (inactive) and 0.276 (inactive)	-0.639 (inactive) and 0.159 (inactive)	0.227 (inactive) and 0.473 (inactive)	-0.248 (inactive) and 0.25 (inactive)	-0.0068 and 0.0215	-0.53 and 0.0871
C[N+](C)(C)CCCCNC(=O)[C@@H]1C[C@@H]2C(=O)N[C@@H](CCCC[N+](C)(C)C)C(=O)N2[C@@H]1c1cccc(OCCO)c1	-0.249 and -0.0346	0.962 (inactive) and 0.187 (inactive)	0.405 (inactive) and 0.349 (inactive)	-30.9 (active) and -30.3 (active)	-0.239 (inactive) and 0.022 (inactive)	1.57 (inactive) and 0.24 (inactive)	0.113 (inactive) and -0.132 (inactive)	-0.0555 (inactive) and 0.517 (inactive)	0.399 and 0.607	1.01 and -0.22
Cc1ccc(S(=O)(=O)N[C@H]2COC(=O)[C@@H](Cc3ccccc3)NC(=O)[C@@H](C)COC(=O)CC=C[C@@H]2C)cc1	0.328 and 0.224	-0.207 (inactive) and -0.631 (inactive)	0.0731 (inactive) and -0.209 (inactive)	-0.395 (inactive) and -0.412 (inactive)	-0.814 (inactive) and -0.479 (inactive)	0.0658 (inactive) and 0.0386 (inactive)	0.046 (inactive) and -0.0139 (inactive)	-0.479 (inactive) and 0.385 (inactive)	0.0023 and 0.238	-0.259 and -0.469
CO[C@H]1COC(=O)[C@H](C)NC(=O)CC=C[C@@H](C)[C@H](OC)COC(=O)CC=C[C@@H]1C	0.322	0.278 (inactive)	0.845 (inactive)	0.804 (inactive)	-0.519 (inactive)	1.18 (inactive)	0.901 (inactive)	-0.959 (inactive)	0.636	0.234
C=CCN(CCCCC)C(=O)C1N(C(C)(C)CO)C(=O)C2C(C(=O)O)C3C=CC21O3 (stereo not given)	-0.839 and -0.382	0.579 (inactive) and -0.295 (inactive)	-1.09 (inactive) and -0.64 (inactive)	0.457 (inactive) and -0.446 (inactive)	-0.91 (inactive) and -1.08 (inactive)	-1.01 (inactive) and -1.15 (inactive)	-0.62 (inactive) and 0.193 (inactive)	-0.396 (inactive) and 0.2 (inactive)	-0.725 and -0.827	-0.0387 and -0.245
COC(=O)C1=C(C)N(Cc2ccccc2)[C@]23O[C@](C(=O)OC)(C(=O)N2[C@@H]1c1ccccc1)[C@@H](C(=O)OC)[C@H]3C(=O)OC	0.348 and -0.761	0.583 (inactive) and -0.704 (inactive)	0.409 (inactive) and -0.59 (inactive)	0.466 (inactive) and -0.412 (inactive)	0.177 (inactive) and 0.241 (inactive)	1.62 (inactive) and 0.72 (inactive)	0.148 (inactive) and 0.72 (inactive)	0.165 (inactive) and 0.532 (inactive)	0.537 and -0.332	-0.17 and -0.219
CO[C@H]1COC(=O)CC=C[C@@H](C)COC(=O)[C@H](CCSC)NC(=O)CC=C[C@@H]1C	-0.591 and 0.597	-0.92 (inactive) and -2.28 (inactive)	-0.473 (inactive) and 1.67 (inactive)	0.177 (inactive) and 0.0636 (inactive)	0.0821 (inactive)	-0.177 (inactive) and -0.642 (inactive)	0.277 (inactive) and 0.719 (inactive)	-1.27 (inactive) and 0.0985 (inactive)	-0.0162 and 1	0.266 and 0.0623
CC(CO)N1C(=O)[C@@H]2C3C(=O)OCCC=C[C@H]3OC23C=CCN(Cn2nnc4ccccc42)C(=O)[C@@H]13 (stereo not given in full)	0.576 and 0.999	0.771 (inactive) and 0.283 (inactive)	-0.415 (inactive) and -0.0046 (inactive)	-4.99 (inactive) and -0.478 (inactive)	0.55 (inactive) and 0.798 (inactive)	1.07 (inactive) and -0.995 (inactive)	-0.125 (inactive) and 0.0633 (inactive)	-0.214 (inactive) and -0.099 (inactive)	0.0489 and -0.178	-0.0448 and -0.21
CC(CO)N1C(=O)[C@@H]2C3C(=O)OCCC=C[C@H]3OC23C=CCN(c2ccc(Cl)cc2)C(=O)[C@@H]13 (stereo not given in full)	-0.445 and 0.702	0.604 (inactive) and -0.219 (inactive)	-0.0472 (inactive) and -0.544 (inactive)	-1.16 (inactive) and -1.13 (inactive)	-0.497 (inactive) and -0.167 (inactive)	1.43 (inactive) and -0.727 (inactive)	0.519 (inactive) and -0.342 (inactive)	0.399 (inactive) and -0.538 (inactive)	0.23 and -0.131	0.269 and -0.0172
